PAFAH1B2 inh: inhibitors of human PAFAH1B2 | inhibition, % at 3.39 µM | recombinant PAFAH1B2, FP-rhodamine activity probe, fluorescence polarization | actives 1.2% (n = 340,000) | P68402;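 active = inhibition above the mean of all tested compounds plus 3 SD, cut at about 24% in these data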;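 also: 0% = enzyme with DMSO and 100% = wells lacking PAFAH1B2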
Target sequence (P68402 whole entry, looked up): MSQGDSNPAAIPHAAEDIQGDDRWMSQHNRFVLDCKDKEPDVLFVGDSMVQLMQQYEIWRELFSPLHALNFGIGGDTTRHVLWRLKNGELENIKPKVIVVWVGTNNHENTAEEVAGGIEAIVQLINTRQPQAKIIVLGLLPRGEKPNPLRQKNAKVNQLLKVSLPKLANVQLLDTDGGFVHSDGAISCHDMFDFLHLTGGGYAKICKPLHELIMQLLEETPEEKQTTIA
PfM18AAP inh: blocks P. falciparum M18 aspartyl aminopeptidase; recombinant PfM18AAP, H-Glu-NHMec fluorogenic cleavage; inhibition, % at 7.35 µM; actives 1.2% (n = 290,000);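 active = inhibition above the campaign mean inhibition over all tested compounds plus 3 SD, cut at about 28% in these data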;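 also: 0% = plate median of test compound wells and 100% = 2 mM ZnCl2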
Pemphigus Ab inh: human desmoglein-3 autoantibody binding inhibition; actives 0.48% (n = 310,000); AID 588358; DSG3-coupled beads, scFv-anti-DSG3-GFP binding, flow cytometry; active compounds read low; P32926; binding (percent of control), % at 10 µM;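 active = binding more than 3 SD below its plate's average and above zero; inconclusive = below that plate limit but binding exactly zero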;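 also: hits lower antibody fragment binding to DSG3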
PAFAH1B3 inh: PAFAH1B3 (human) inhibition | actives 0.28% (n = 340,000) | recombinant PAFAH1B3, FP-rhodamine probe, fluorescence polarization | Q15102 | AID 492972 | inhibition, % at 3.39 µM;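 active = inhibition above the screen-wide average of all tested compounds plus 3 SD, cut at about 25% in these data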;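 also: 0% = enzyme with DMSO only and 100% = wells lacking PAFAH1B3 protein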
Target sequence (Q15102 whole entry, looked up): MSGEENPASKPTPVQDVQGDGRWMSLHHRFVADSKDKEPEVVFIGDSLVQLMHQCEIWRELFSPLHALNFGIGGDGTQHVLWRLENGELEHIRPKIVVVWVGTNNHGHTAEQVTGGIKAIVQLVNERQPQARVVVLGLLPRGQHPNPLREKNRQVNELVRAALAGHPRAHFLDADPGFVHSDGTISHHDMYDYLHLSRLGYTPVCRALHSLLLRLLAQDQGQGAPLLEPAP
pPAFAH inh: pPAFAH (human) enzyme inhibition. inhibition, % at 3.39 µM. actives 1.5% (n = 330,000). recombinant pPAFAH, FP-rhodamine probe fluorescence polarization;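 active = inhibition above the mean inhibition across the screen plus 3 SD, cut at about 25% in these data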;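 also: inhibitors block binding of the rhodamine activity-based probe so polarization drops; 0% = enzyme with DMSO and 100% = wells lacking pPAFAH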
PAFAH2 inh: inhibitors of human PAFAH2 | Q99487 | recombinant PAFAH2, FP-rhodamine activity probe, fluorescence polarization | inhibition, % at 3.39 µM | actives 0.99% (n = 340,000);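 active = inhibition above the mean over all tested compounds plus 3 SD, cut at about 30% in these data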;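 also: inhibitors block probe labeling of enzyme so polarization drops; 0% = enzyme with DMSO and 100% = wells lacking PAFAH2 protein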
PAFAH2 FP conf: PAFAH2 (human) inhibition, confirmed; shares compounds with PAFAH2 inh; recombinant PAFAH2, FP-rhodamine activity probe, fluorescence polarization; inhibition, % at 3.39 µM; actives 65% (n = 2,300);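 active = mean inhibition over three repeats above a set limit taken from the earlier primary screen, cut at about 30% in these data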;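 also: inhibitor blocks binding of rhodamine activity probe so polarization falls; 0% = enzyme with DMSO and 100% = wells lacking PAFAH2 protein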
Active calls of the source: *; u = inconclusive; x = no result given. Sampled rows, rich in hits. Any-hit rate of the full collection: about 3.8%.

SMILES	PAFAH1B2 inh	PfM18AAP inh	Pemphigus Ab inh	PAFAH1B3 inh	pPAFAH inh	PAFAH2 inh	PAFAH2 FP conf
O=C(COC(=O)c1ccc2ncsc2c1)NCc1ccc(Cl)cc1	5.1	x	x	1.8	1.4	39.2*	24.7
COc1ccccc1C(=O)OCC(=O)NC12CC3CC(CC(C3)C1)C2	2.1	x	106.8	8.7	x	73.9*	81.6*
Cc1ccc(Cl)cc1NC(=O)COC(=O)CCN1C(=O)C2CC=CCC2C1=O (configuration not stated)	12.3	x	91.7	10.1	1.2	-6.9	x
c1ccc(C(c2ccccc2)c2nc(-c3cccnc3)no2)cc1	2.5	-8.1	99.7	8.0	12.8	1.2	x
O=C(COC(=O)c1ccc(O)cc1)Nc1cc(S(=O)(=O)N2CCOCC2)ccc1Cl	3.1	x	98.7	-1.7	4.9	65.4*	53.8*
Cc1ccc2c(c1)-n1c(nc3cc(F)ccc3c1=O)C(Cc1ccc(O)cc1)NC2=O (configuration not stated)	x	x	x	x	-0.7	x	x
CCOc1ccccc1-c1nc(-c2cc3ccc(C)cc3[nH]c2=O)no1	-3.0	3.4	102.3	0.1	-1.3	51.8*	32.4*
CC(=O)c1ccc(OCC(=O)NC2CCCN(Cc3ccccc3F)C2)cc1 (configuration not stated)	4.1	-1.6	106.4	-2.4	x	5.8	x
O=C(CCNC(=O)c1ccccc1Cl)NCCc1ccc(C(F)(F)F)cc1	9.8	0.3	116.0	2.6	0.7	-4.1	x
CCOC(=O)c1ccc(-c2csc(NC(=O)CN3CCC(C)CC3)n2)cc1	-2.2	-1.1	95.7	-1.8	1.0	-4.8	x
Oc1ccccc1C=Nc1cccc2ccccc12	2.7	12.0	109.6	0.1	5.8	0.7	x
CCc1cccc(NC(=O)COC(=O)/C=C/c2cccs2)c1	2.5	x	101.0	1.2	16.7	72.7*	78.1*
O=C(ON=C1CCN(S(=O)(=O)c2ccccc2)CC1)c1ccc(F)cc1	8.8	4.5	96.9	5.4	6.5	87.2*	84.0*
O=C(Nc1cc(S(=O)(=O)N2CCOCC2)ccc1O)c1ccco1	4.5	14.2	91.8	2.5	4.7	57.1*	43.7*
Cc1ccc(NC(=O)c2ccccc2NS(=O)(=O)c2ccc(Cl)s2)cc1	11.4	-3.5	108.2	1.1	9.4	71.5*	73.5*
O=C(O)C1(C(=O)O)CCC2(CCCCC2)CC1	x	x	105.8	x	x	x	x
CC(=O)c1cccc(NC(=O)COC(=O)c2n[nH]c3ccccc23)c1	3.6	7.4	89.7	0.1	-7.9	46.9*	38.7*
CC(=O)NCCC(=O)Nc1cc(S(=O)(=O)N2CCOCC2)ccc1Oc1ccccc1	-6.1	-2.2	x	6.8	2.5	-2.4	x
O=C(Cn1cc(C(F)(F)F)ccc1=O)Nc1ccc2c(c1)OCO2	x	x	106.4	x	x	x	x
CCn1cc(Cl)c(C(=O)Nc2ccccc2C(N)=O)n1	0.8	-1.2	106.4	10.3	2.4	0.7	x
COc1ccccc1C(=O)OCC(=O)NC1CCCC1	11.4	-8.9	u	6.3	4.8	37.6*	21.9
CCOc1ccc(C(=O)OC(C)CN2CCCCC2)cc1 (configuration not stated)	3.9	-4.3	105.2	5.7	-1.9	56.6*	-1.4
O=C(CN1CCN(C(=O)CNC(=O)c2ccc(N3CCCC3=O)cc2)CC1)Nc1cccc(F)c1	x	x	92.7	x	x	x	x
O=C(COC(=O)c1cccs1)NCc1ccccc1	1.9	-4.6	104.8	9.8	5.8	47.2*	33.8*
Cc1cccc(C(=O)O/N=C2\CCS(=O)(=O)c3sccc32)c1	3.8	-2.3	108.5	6.5	16.4	77.9*	76.7*
SMILES	PAFAH1B2 inh	PfM18AAP inh	Pemphigus Ab inh	PAFAH1B3 inh	pPAFAH inh	PAFAH2 inh	PAFAH2 FP conf
CCn1nc(C(=O)NNC(=O)COc2ccc(OC)cc2)c2ccccc2c1=O	-4.7	9.1	129.3	4.3	0.9	5.5	x
Cc1cc(NC(=O)c2cnn3c(C(F)(F)F)cc(-c4ccccc4)nc23)no1	2.2	0.2	98.3	-6.8	3.4	29.6*	15.6
COc1cc(OC)c(C(=O)OCC(=O)NC2CCCC2)cc1OC	5.0	-6.6	99.3	1.9	8.4	51.7*	38.6*
CC(C)(CN1CCCN(CC(C)(C)C(=O)O)C1=O)C(=O)O	x	x	102.8	x	x	x	x
O=C(COc1ccccc1)c1cn(CC(=O)N2CCCC2)c2ccccc12	3.5	3.5	118.6	-3.9	-1.6	-3.2	x
O=C1C=C(O)c2cccc3cccc1c23	3.8	20.5	95.8	5.6	3.5	9.4	x
Cc1ccc(S(=O)(=O)N(C)CC(=O)N(C)CCOc2ccccc2)cc1	x	x	96.4	x	x	x	x
Cc1ccc(C(=O)OCC(=O)NN2C(=O)NC3(CCC(C)CC3)C2=O)cc1 (configuration not stated)	-2.9	x	101.9	0.7	15.0	74.1*	54.2*
Cc1cccc(-c2nc3ccccc3c3nncn23)c1	-0.7	-3.5	x	-1.4	-6.5	158.5*	5.1
CC(=O)Nc1cccc(C(=O)OC(C)C(=O)NC(=O)NC2CCCCC2)c1 (configuration not stated)	1.8	x	u	2.3	4.9	2.7	x
CSC[C@H]1CN(CCc2ccccc2)C(=O)[C@@H]1CC(=O)Nc1ccccc1	x	x	98.9	x	x	x	x
COc1cc(/C=C/C(=O)OCC(=O)NCC2CCCO2)ccc1OCC#N (configuration not stated)	3.9	4.2	90.0	1.8	4.4	43.4*	29.9*
O=C(COC(=O)/C=C/c1ccccc1)NCCc1ccc(F)cc1	6.8	x	94.7	6.8	19.3	61.0*	42.0*
Cc1sc(NC(=O)C2=COCCO2)nc1-c1ccc(Cl)cc1	1.8	x	102.2	7.7	1.7	-3.0	x
Cc1ccc(NC(=O)COC(=O)c2ccc3c(c2)OCO3)cc1S(=O)(=O)N1CCCCC1	-3.2	3.7	x	-0.9	17.0	69.0*	63.0*
COc1ccc(CCNC(=O)COC(=O)/C=C/c2ccc(OC)c(OC)c2)cc1	5.7	-2.1	102.0	7.5	5.3	38.6*	25.6
NC(=O)c1ccc(NC(=O)COC(=O)C2CC3C=CC2C3)cc1 (configuration not stated)	4.0	x	93.9	0.5	0.9	-6.8	x
COc1ccccc1CN(C)CC(=O)NC1CCCc2ccccc21 (configuration not stated)	2.2	-4.6	86.3	8.5	2.8	2.1	x
CSc1nc(C)cc(Oc2ccc(=O)n(C)n2)n1	-3.3	1.0	96.1	-0.1	-3.0	-5.5	x

Screening data from PubChem BioAssay.
